Results: PubChem BioAssay
Calls of active or inactive are those of the source.

Experiments:
[1] = A549 cell viability effects, profiling panel, calcein-AM fluorescence, 48 h, basal (AID 1162); conditions: higher = more signal
[2] = adipocyte viability effects, profiling panel, cell-based, 3T3-L1 adipocytes, calcein-AM fluorescence, 48 h, basal (AID 1163); conditions: 3T3-L1 adipocytes viability, higher = more signal
[3] = HepG2 cell viability effects, profiling panel, calcein-AM fluorescence, 48 h, basal (AID 1164); conditions: higher = more signal
[4] = MM1S cell viability effects, profiling panel, calcein-AM fluorescence, 48 h, basal (AID 1165); conditions: higher = more signal;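 note: viability of MM1S multiple myeloma cells under basal unstimulated conditions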
[5] = basal RPMI8226 viability, no added stimulus, profiling panel, cell-based, calcein-AM fluorescence, 48 h, PK04 Diversity Set (AID 1166); conditions: RPMI8226 myeloma viability, higher = more signal;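 note: cells grown under basal conditions without added stimulus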
[6] = basal HepG2 mitochondrial membrane potential changes, profiling panel, cell-based, JC-1 fluorescence, 24 h, 100 nL compound (AID 1167); conditions: higher = more signal
[7] = basal 3T3-L1 adipocyte mitochondrial potential changes, profiling panel, cell-based, JC-1 fluorescence, 3T3-L1 adipocytes, 24 h, 100 nL compound (AID 1168); conditions: JC-1 mitochondrial fluorescence, higher = more signal, called active from +8 up or from −8 down
[8] = basal RPMI8226 mitochondrial membrane potential changes, profiling panel, cell-based, JC-1 fluorescence, 24 h, 100 nL compound (AID 1169); conditions: RPMI8226 myeloma, JC-1 mitochondrial potential fluorescence, higher = more signal
[9] = basal MM1S mitochondrial membrane potential changes, profiling panel, cell-based, JC-1 fluorescence, 24 h, 100 nL compound (AID 1170); conditions: higher = more signal
[10] = A549 lung cancer cell viability effects, profiling panel, resazurin fluorescence, 24 h, PK04 Diversity Set (AID 1171); conditions: higher = more signal, called active from +8 up or from −8 down
Note: test concentration not given here.

Structure (SMILES) | z-score [1] | z-score [2] | z-score [3] | z-score [4] | z-score [5] | z-score [6] | z-score [7] | z-score [8] | z-score [9] | z-score [10]
O=C1O[C@@H](c2ccccc2)[C@@H](c2ccccc2)N2[C@@H](c3ccccc3OCCO)[C@]3(C(=O)Nc4ccc(C#CC5=CCCCC5)cc43)[C@@H](C(=O)Nc3nc4ccccc4s3)[C@H]12 | -1.36 | 0.608 | -0.786 | -2.8 | -2.88 | -2.9 | -0.353 (inactive) | -1.05 | -1.42 | -0.301 (inactive)
O=C1O[C@H](c2ccccc2)[C@H](c2ccccc2)N2[C@H]1[C@@H](C(=O)NC[C@H](O)c1ccccc1)[C@]1(C(=O)Nc3ccccc31)[C@H]2c1ccc(OCCO)cc1 | -0.425 | 1.61 | -1.41 | -2.53 | -3.09 | -2.29 | 1.95 (inactive) | -1.21 | -1.21 | -0.333 (inactive)
CCOC(=O)[C@H]1C/C=C/C[C@H](C(=O)OCC)C(=O)O[C@H]2[C@@H](OC)O[C@H](CO)[C@@H](OC(=O)Nc3ccc(C#N)cc3)[C@@H]2OC1=O | -2.47 | 1.37 | -4.91 | -3.15 | -4.11 | -2.79 | 1.14 (inactive) | -0.975 | -2.11 | -4.98 (inactive)
CCCCC(O)C1C=CC2C(=O)N(c3ccccc3)C(=O)C2N1Nc1ccccc1F (stereo not given) | -0.0693 | -0.767 | 0.297 | 0.447 | -0.812 | -1.75 | -0.935 (inactive) | -0.425 | -0.444 | -0.684 (inactive)
[N-]=[N+]=NCc1ccccc1C[C@]1(C(=O)NCC(O)CO)N=C(c2ccc(OCCCO)cc2)O[C@H]1c1ccccc1 (stereo not given in full) | -0.691 | 0.0311 | -1.25 | -2.42 | -1.81 | -1.31 | -0.142 (inactive) | -0.547 | -0.727 | -0.246 (inactive)
CN1C(=O)C2C=CC(C(O)c3ccc(-c4ccccc4)s3)N(N(c3ccccc3)c3ccccc3)C2C1=O (stereo not given) | 0.281 | -0.905 | 0.391 | -0.616 | 0.275 | 0.748 | -1.98 (inactive) | -1.05 | -0.434 | -0.434 (inactive)
O=C1OCC=C[C@H]2OC34C=CCN(CCN5CCOCC5)C(=O)[C@H]3N(CCCO)C(=O)[C@@H]4[C@@H]12 (stereo not given in full) | 0.74 | 1.38 | 0.811 | 1.11 | -1.16 | -0.326 | 0.584 (inactive) | 0.676 | 0.57 | -1.38 (inactive)
[N-]=[N+]=NCc1ccccc1[C@@H]1OC(c2ccc(OCCCO)cc2)=N[C@]1(CCS(=O)(=O)c1ccccc1)C(=O)NCCN1CCOCC1 | 1.68 | -0.0282 | 1.61 | 0.377 | 0.501 | 0.374 | 0.995 (inactive) | 0.127 | -0.806 | -0.597 (inactive)
COC(=O)[C@@]1(Cc2ccc(OC)cc2)[C@H]2c3cc(C(=O)N4CCCC4)n(Cc4ccsc4Br)c3C[C@H]2CN1C(=O)c1ccccc1 | -1.92 | -0.793 | -0.119 | -3.3 | -4.43 | 0.321 | -1.05 (inactive) | -0.822 | -2.91 | -2.75 (inactive)
COC(=O)[C@@]1(Cc2ccc(F)cc2)[C@@H]2[C@@H](CC(=O)[C@H]2CC(=O)C(=O)N(C)C)CN1C(=O)c1ccccc1 | -0.294 | -1.19 | 0.27 | -0.886 | -1.73 | 1.65 | -0.554 (inactive) | -0.00425 | -1.92 | -2 (inactive)
CCCCCCC#C[Si](O[C@H](c1ccccc1)c1cn([C@H](CO)Cc2ccccc2)nn1)(C(C)C)C(C)C | 1.77 | -0.121 | -0.407 | -0.178 | -0.542 | 0.338 | -0.94 (inactive) | -0.229 | -1.75 | 0.419 (inactive)
CCC(CC)C(O)C1C=CC2C(=O)N(C)C(=O)C2N1Nc1ccccc1 (stereo not given) | 0.095 | -1.07 | 0.597 | -0.299 | -0.469 | -0.843 | -0.83 (inactive) | -0.802 | 0.0765 | 0.78 (inactive)
CCCCN1CC=CC23O[C@@H]4C=CCOC(=O)[C@@H]4[C@H]2C(=O)N(CCCCCO)[C@@H]3C1=O (stereo not given in full) | -0.503 | -0.122 | -0.781 | 0.276 | 0.778 | -0.235 | 0.17 (inactive) | -0.0189 | -0.0548 | -0.508 (inactive)
CN1C(=O)C2C=CC(C(O)c3cc(C(F)(F)F)cc(C(F)(F)F)c3)N(N3CCCCC3)C2C1=O (stereo not given) | 0.704 | 0.421 | 0.499 | -1.02 | -0.533 | -0.672 | -0.205 (inactive) | 0.462 | -0.444 | 0.113 (inactive)
COc1ccc([Si](C)(C)[C@H]2[C@H](CCO)O[C@@]3(C(=O)N(Cc4ccc(N5C(=O)COc6ccccc65)cc4)c4ccccc43)[C@@H]2C)cc1 | -0.525 | 0.0432 | -3.14 | -2.36 | -4.33 | -0.509 | 1.36 (inactive) | -1.07 | -2.12 | -2.35 (inactive)
C=C[C@H](COC(C)=O)N(C(=O)OC(C)(C)C)S(=O)(=O)c1ccc(Br)cc1 | 1.67 | 0.49 | 1.36 | -0.138 | 0.0593 | -0.87 | -0.614 (inactive) | -0.931 | -0.406 | 0.708 (inactive)
O=C1O[C@H](c2ccccc2)[C@H](c2ccccc2)N2[C@H]1[C@@H](C(=O)Nc1nc3ccccc3s1)[C@]1(C(=O)Nc3ccc(C#CC4(O)CCCCCC4)cc31)[C@H]2c1ccc(OCCO)cc1 | -0.128 | 1.45 | -0.318 | -1.89 | -2 | -3.77 | -0.727 (inactive) | -1.22 | -1.41 | 0.634 (inactive)
COc1cc2c(cc1OC)CN(C(=O)[C@H]1[C@@H]3C(=O)O[C@@H](c4ccccc4)[C@@H](c4ccccc4)N3[C@@H](c3ccc(O)cc3)[C@]13C(=O)Nc1ccc(C#CC4=CCCCC4)cc13)CC2 | -0.59 | 0.474 | 0.679 | -0.35 | -2.23 | -0.259 | 2.83 (inactive) | -0.243 | -0.101 | -0.435 (inactive)
COCCOC(=O)N1C(=O)[C@@]2(c3cc(C#CC4=CCCCC4)ccc31)[C@H](C(=O)Nc1nc3ccccc3s1)[C@H]1C(=O)O[C@H](c3ccccc3)[C@H](c3ccccc3)N1[C@@H]2c1ccccc1OCCO | -0.812 | 2.14 | -0.789 | -1.59 | -2.27 | -2.7 | -0.2 (inactive) | -0.849 | -1.29 | 0.163 (inactive)
Cc1ccc(C(C)CC(O)C2C=CC3C(=O)N(c4ccccc4)C(=O)C3N2Nc2ccc([N+](=O)[O-])cc2)o1 (stereo not given) | -0.483 | 0.0852 | 0.268 | -0.0308 | -0.259 | -0.414 | -2.12 (inactive) | -0.0508 | -1.54 | 0.35 (inactive)
CCOC(=O)C[C@H]1[C@H](OC(=O)Cc2ccc3c(c2)OCO3)[C@@H](NC(=O)c2ccc(-c3ccccc3)cc2)c2cc(OCCCO)ccc2N1C(=O)Cc1ccc(OC)cc1 | 2.24 | 0.53 | 1.09 | 0.704 | 1.1 | 2.33 | 0.242 (inactive) | 0.679 | -1.03 | -0.0841 (inactive)
CC1CC/C=C\[C@H]2OC34C=CCN(C(C)(C)C)C(=O)[C@H]3N(CCCCCCO)C(=O)[C@@H]4C2C(=O)O1 (stereo not given in full) | 0.406 | 0.305 | 1.08 | 0.742 | 0.298 | 0.436 | 1.11 (inactive) | 0.563 | -0.166 | -0.43 (inactive)
C=C(CCCC)/C(=C/C[C@@H](OC(C)=O)c1ccccc1OCCO)c1cnc2ccccc2c1 | -0.865 | 1.79 | -0.749 | -2.72 | -3.31 | 0.749 | -1.17 (inactive) | -0.691 | 0.61 | -1.21 (inactive)
COc1ccc(C(O)C2C=CC3C(=O)NC(=O)C3N2Nc2ccccn2)cc1 (stereo not given) | -0.483 | -0.0402 | -0.454 | -0.632 | 0.202 | -0.69 | -0.0063 (inactive) | -0.143 | 0.0564 | -0.582 (inactive)
CC(C)N1C(=O)[C@@]2(Cc3ccccc31)c1ccccc1C(=O)N(C1CCCCC1)[C@H]2c1ccc(CO)cc1 | -0.0998 | 0.0621 | -0.775 | -0.546 | 0.0484 | 0.095 | 0.327 (inactive) | 0.378 | -1.79 | 2.32 (inactive)
COC(=O)[C@@]1(Cc2ccc(F)cc2)[C@H]2c3cc(C(=O)N(C)C)n(Cc4ccc(S(C)(=O)=O)cc4)c3C[C@H]2CN1C(=O)c1ccccc1 | -0.379 | -0.631 | 0.137 | 0.373 | -0.198 | 3.32 | -0.224 (inactive) | 0.059 | 0.125 | -0.46 (inactive)
COC(=O)C(CC#Cc1ccc2c(c1)[C@]1(C(=O)N2)[C@H](c2ccc(O)cc2)N2[C@H](c3ccccc3)[C@H](c3ccccc3)OC(=O)[C@H]2[C@@H]1C(=O)Nc1nc2ccccc2s1)C(=O)OC | 1.37 | 0.72 | 1.47 | 0.247 | -1.65 | -1.44 | -0.719 (inactive) | -0.712 | 0.422 | -0.351 (inactive)
COC(=O)[C@@]1(Cc2ccccc2)[C@H]2c3cc(C(=O)N(C)C)n(CCSCCO)c3C[C@H]2CN1C(=O)c1ccccc1 | 0.571 | -0.0167 | -0.0301 | -0.614 | -0.933 | -1.37 | -0.728 (inactive) | 0.354 | -0.229 | 0.0392 (inactive)
O=C1OCCC/C=C\[C@H]2OC34C=CCN(c5ccc6ccccc6c5)C(=O)[C@H]3N(CCCCCCO)C(=O)[C@@H]4C12 (stereo not given in full) | 1.21 | 0.817 | 2 | 1.92 | 0.254 | 1.02 | 0.4 (inactive) | -0.967 | -0.257 | -0.0595 (inactive)
C=C(CCCC)C(=O)CC[C@H](OC(C)=O)c1cccc(OCCO)c1 | -0.0802 | 1.62 | -0.889 | -1.12 | -1.18 | -0.525 | 0.906 (inactive) | 0.139 | -0.964 | -0.252 (inactive)
